From PubChem BioAssay (NCI) come the findings set out here.

Structures are written as SMILES. About 83,000 compounds went through this panel and 20% of them were active in at least one assay; those are over-represented in the sample as a whole.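 Testing used 96-well plates and a 48-hour single-concentration exposure. Example: -40 means 40% of the starting cells died.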 Unmarked numbers belong to inactive results. Activity calls are given as the source filed them.

This assay deals with M14 melanoma. The experiment in a line: NCI-60 one-dose screen, 48 h (100 = growth as untreated, 0 = no growth, -100 = all killed). As to conditions: 10 µM. On the procedure:
Growth inhibition of the M14 human tumor cell line is measured as a screen for anti-cancer activity. Cells are grown in 96 well plates and exposed to the test compound for 48 hours. Compounds are tested at a single concentration, which is 10^-5 M for most compounds. The reported endpoint is percent growth (GI% or GIPRCNT), where numbers from 0 - 100% represent growth inhibition, and numbers from -100% - 0 represent cell death. For example, a value of 40 represents 60% growth inhibition. A value of 0 means no net growth occurred over the course of the experiment. A value of -40 indicates 40% of cells at the beginning of the experiment died by the end of the experiment. A value of -100 means all cells are dead at the end of the experiment.
NCI-60 Human Tumor Cell Lines Screen was performed using the standard one-dose NCI protocol, which is described in more detail at https://dtp.cancer.gov/discovery_development/nci-60/default.htm.
Compounds with GIPRCNT values below 10 were considered active. Activity score was based on GIPRCNT using the following formula: […]
Score is 0 for GIPRCNT values of 100 or above, 50 for GIPRCNT values of 0, and 100 for GIPRCNT values of -100.
Turning to `COc1cc(-c2cc(/C=C/C(=O)c3ccc(Cl)c(Cl)c3)[nH]n2)cc(OC)c1OC`, the growth was 89.8%. Consider `COc1cc(-c2nn3c(/C=C4/C(=O)Nc5ccccc54)c(-c4ccc(C)cc4)nc3s2)cc(OC)c1OC`, for which the growth was 42.9%. To `COc1ccc2c(c1)O/C(=C\c1ncc([N+](=O)[O-])n1C)C2=O` belongs -54.6% (active); to `COC(=O)[C@@H]1[C@H](O)[C@H](C)[C@H](O)[C@@](C)(O)/C=C\C=C(C)C(=O)Nc2c(C)c(OC(C)=O)c3c(c2O)C(=O)C(C)=C2OCOC(=C23)C(C)=C[C@@](C)(O)[C@H](O)[C@@H](C)[C@H]1OC(C)=O`, 122%. To `CC(=O)c1cc(Cl)ccc1O` belongs 106%; to `CSc1nn(-c2ccccc2)c2ncnc(Oc3ccc(C)cc3)c12`, 90.5%; to `CSc1nn(-c2ccccc2)c2ncnc(Oc3ccccc3)c12`, 102%. `CN(C)CCNC(=O)c1cccn2c(=O)c3cc4ccccc4cc3nc12`: the growth is -63.7% (active). As to `N#Cc1c(C#N)c(SSc2c(C#N)c(C#N)c(N)n2-c2ccccc2)n(-c2ccccc2)c1N`, the growth is 115%. For `CCN1CCN(c2nc3ccccc3c3c(=O)c4ccccc4sc23)CC1` the value was -18.5% (active); for `Cc1cc(=O)[nH]c(N/N=C/c2ccccc2O)n1`, 29.9%. `CC(=O)n1c(-c2ccc(Cl)c(Cl)c2)cn(-c2ccc(Cl)cc2)c1=O`: the growth is 34%. `Nc1ccc2cc(S(=O)(=O)O)cc(O)c2c1N=Nc1ccc(F)cc1`: the growth was 100%. To `CCN(CC)CCNC(=O)c1ccc(NC(C)=O)cc1` belongs 109%; to `COc1ccc(-c2nc3ccccn3c2-c2nnc(-c3cc(OC)c(OC)c(OC)c3)o2)cc1`, 75.7%; to `C#Cc1ccc(-n2c(/C=C/c3ccc4ccccc4n3)nc3ncccc3c2=O)cc1`, -19% (active).

Turning to `COc1ccc(-c2nn(-c3cccc(NC(=O)Nc4cccc(C(F)(F)F)c4)c3)cc2-c2ccncc2)cc1Cl`, the growth was 4.56% (active). For the compound `COC(=O)c1c(-c2ccccc2)csc1NC(=O)c1c(-c2ccccc2)noc1C`, the growth is 52.3%. For `ClCCOCCn1cnc2c(Cl)nc(Cl)nc21` the value was 46.5%; for `Nc1ccc2c(c1)C1(CCC2)NC(=O)NC1=O` (stereo not given), 100%; for `Cc1nc2ccc(CN(C)c3ccc(C(=O)N[C@@H](CCC(=O)O)C(=O)O)s3)cc2c(=O)[nH]1`, 21.8%. As to `Nc1c(C(=O)Nc2cccc(F)c2)sc2nc3c(cc12)C(=O)CCC3`, the growth was 15.3%. For `c1ccc2c(c1)oc1c3cccnc3ccc21` the value was 100%; for `NC(=S)N=Nc1c(O)c2ccccc2c2ccccc12`, -68.6% (active).

On to `CN(C)Cc1cn(-c2ncc(-c3ccc(C(F)(F)F)cc3)c(NC3CCCCCC3)n2)nn1`, for which the growth is 84.5%. Regarding `COc1ccc2c(c1OC)O/C(=C\c1ncc([N+](=O)[O-])n1C)C2=O`, the growth is -59.1% (active). To `Clc1ccc(/C=C2\CCCC3=C2N=C2SC=NN2C3c2ccc(Cl)cc2)cc1` (stereo not given) belongs 94.9%.

Consider `CC(C)(C)c1ccc(N2CSC(=S)N(c3ccc(C(C)(C)C)cc3)C2)cc1`, for which the growth is 95.9%. On to `O=C(c1ccc(Cl)cc1Cl)N1CCOCC1`, for which the growth was 103%. With `COc1cc(CNc2ccccc2C(=O)N2CCN(C(=O)c3cc(-c4cc(OC)c(OC)c(OC)c4)n4nc(-c5ccccc5)cc4n3)CC2)cc(OC)c1OC`, the growth is 33%. Take `NC(=O)CC1(c2ccccc2)CCCCC1`: the growth is 96%. To `C#Cc1ccc(-n2c(/C=C/c3cc(OC)cc(OC)c3)nc3ncccc3c2=O)cc1` belongs 81.2%. Regarding `COc1cc(/C=N/NC(=O)c2ccccc2Nc2cccc(C(F)(F)F)c2)cc(OC)c1OC`, the growth was 177%. Turning to `COc1cc(C2CC(c3ccc(Nc4ccnc5cc(Cl)ccc45)cc3)=NN2c2ccc(Cl)cc2)cc(OC)c1OC` (stereo not given), the growth is 38.2%.

As to `CN(C)C(=S)N/N=C\C=N/NC(=S)N(C)C`, the growth was 47.9%. Turning to `CCCCCCN1C(=O)C2=C(c3ccc(Cl)cc3)Nc3c(c(C)nn3-c3ccccc3)C2c2ccccc21` (stereo not given), the growth was 103%.

For the compound `O=C(Nc1ccc(Cl)c([N+](=O)[O-])c1)Nc1nc2ccccc2s1`, the growth is 88.7%.

Take `C/C(N)=C(\C#N)C(=O)c1ccccc1`: the growth was 110%. As to `CN(C)CCOc1nc2ccccc2c2c1-c1ccc(Cl)cc1C2=O`, the growth is -83.4% (active).

Regarding `CCCCCC(=O)c1ccc(OCCCN2CCN(C(=O)OCC)CC2)cc1`, the growth is 103%.
